Assay results from the supplement of paper PMC10646978.
± gives the standard deviation.

Test system: RAW-Dual (murine macrophage reporter line)
Assay: NF-kB reporter (SEAP) activity fold change vs agonist alone; higher = enhanced NF-kB activity
Details: modulator concentration 10 µM; agonist: CpG ODN 1826 0.5 ug/mL
Summary of the method: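 RAW-Dual murine macrophage reporter cells were seeded at 50 000 per well in 384-well plates and pre-incubated 1 hour at 37 °C with compound pin-transferred to 10 μM final. After 1 hour, a PRR agonist was added and cells incubated overnight. Supernatant NF-κB (SEAP, QUANTI-Blue, 620 nm absorbance) and IRF (Lucia luciferase, QUANTI-Luc, luminescence) signals were divided by the mean agonist-only control on the same plate to give fold change. Two replicate plates were averaged, with errors by propagation.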

SMILES	NF-kB reporter
O=C(C=Cc1ccc(Cl)c(Cl)c1)c1ccc2ccccc2c1O	1.09 ± 0.1
CC(C)Cn1cc(Cl)c(=O)n(CC(C)C)c1=O	1.12 ± 0.068
Cc1ccc(C=C2Oc3c(ccc(O)c3CN3CCN(CCO)CC3)C2=O)cc1	1.12 ± 0.086
CN1CCN2c3ccccc3Cc3ccccc3C2C1.Cl (configuration not stated)	1 ± 0.14
COC(=O)C1=C(C)NC(=O)CC1c1ccc(Cl)c(Cl)c1 (configuration not stated)	0.982 ± 0.075
CC(Oc1cccc(Cl)c1)C(=O)NCc1ccncc1 (configuration not stated)	0.955 ± 0.098
COc1cc(C(C)=O)ccc1OCCCN1CCC(c2noc3cc(F)ccc23)CC1	0.986 ± 0.15

Same assay, conditions: modulator concentration 10 µM; agonist: LPS 0.1 ug/mL

SMILES	NF-kB reporter
CN(C(=O)c1cncc(F)c1)C1CN(c2ccc3nnc(C4CC4)n3n2)C1	0.988 ± 0.078
Cc1ncc(CC(=O)N2CCC(c3ccccc3Cl)S(=O)(=O)CC2)s1 (configuration not stated)	0.974 ± 0.12
O=C(C=Cc1ccc(O)cc1)c1ccc(O)cc1O	1.09 ± 0.054
Cc1cccc(C(=O)ON=C(c2ccncc2)c2ccc([N+](=O)[O-])cc2)c1	0.838 ± 0.039
CCOC(=O)C1=C(C)NC(=S)NC1c1ccccc1OCc1ccccc1 (configuration not stated)	1.05 ± 0.063
O=C(C1COCC(=O)N1Cc1ccccc1)N1CCN(c2cccc(Cl)c2)CC1 (configuration not stated)	1.09 ± 0.089
COC(=O)C1=CN(CC2CCCO2)C=C(C(=O)OC)C1c1cccc(F)c1 (configuration not stated)	0.907 ± 0.084
CCOC(=O)[C@H](CCc1ccccc1)N[C@H]1CCc2ccccc2N(CC(=O)O)C1=O [Prestw-1129]	0.978 ± 0.079
NC(CO)(CO)CO.O=C(c1ccccc1)c1ccc2n1CCC2C(=O)O (configuration not stated)	1.05 ± 0.087
COc1ccc(C2C3=C(CC(c4ccccc4)CC3=O)Nc3ccccc3N2C(=O)C(C)C)cc1OC (configuration not stated)	1.05 ± 0.063
Cl.N=C(N)NC(=O)c1nc(Cl)c(N)nc1N	1.15 ± 0.22
O=Cc1cn(CCOc2ccc(Br)cc2)c2ccccc12	1.06 ± 0.054
N#Cc1c(N=Cc2ccc(Br)cc2)sc2c1CCCC2	1 ± 0.067
COc1c2c(nc3ccccc13)OC(C(C)(O)COC(C)=O)C2 (configuration not stated)	1.02 ± 0.11
Cc1ccc(OCCCOc2cccc3cccnc23)c(C)c1	1.1 ± 0.073
O=S(=O)(c1ccc(F)cc1)n1cccc1	0.746 ± 0.047
C[C@@H]1COC(Nc2ccc3ncnc(Nc4ccc(OCc5nccs5)c(Cl)c4)c3c2)=N1	0.881 ± 0.17
NCCCC[C@H](N[C@@H](CCc1ccccc1)C(=O)O)C(=O)N1CCC[C@H]1C(=O)O	0.997 ± 0.097
CC(C)COc1ccc(CNC(=O)N(Cc2ccc(F)cc2)C2CCN(C)CC2)cc1.CC(C)COc1ccc(CNC(=O)N(Cc2ccc(F)cc2)C2CCN(C)CC2)cc1.O=C(O)[C@H](O)[C@@H](O)C(=O)O	0.384 ± 0.16
O=C1c2cccc3c2[C@H](CCC3)CN1[C@@H]1CN2CCC1CC2 [Prestw-1783]	0.913 ± 0.13

SMILES	NF-kB reporter
COc1cc2nc(N3CCN(C(=O)c4ccco4)CC3)nc(N)c2cc1OC.Cl	1.12 ± 0.056
Cc1cc(C(=O)Nc2ccc(-n3nnn(C)c3=O)cc2)c(C)o1	1.05 ± 0.083
Cc1ccc(-c2cc(C(F)(F)F)n3nc(C(=O)NCCCN4CCOCC4)cc3n2)cc1	1.06 ± 0.098
Cc1cccc(NC(=O)Cc2c(C)nc(SCc3ccccc3F)[nH]c2=O)c1C	1.13 ± 0.088
Cc1ccc2sc(NC(=O)c3cccc(N4C(=O)CCC4=O)c3)nc2c1C	0.877 ± 0.074
Cc1cc(C)n(CCNc2nc3ccccc3s2)n1	1.08 ± 0.085
Cc1ccc(C(=O)N(CCCN)[C@@H](c2nc3cc(Cl)ccc3c(=O)n2Cc2ccccc2)C(C)C)cc1	0.318 ± 0.13
CC1=C(C(=O)OC(C)C)C(c2cccc([N+](=O)[O-])c2)C(C(=O)OC2CN(C(c3ccccc3)c3ccccc3)C2)=C(N)N1 (configuration not stated)	1.82 ± 0.15
COC(=O)C1=C(C)NC2=C(C(=O)CC(C)(C)C2)C1c1ccc(OC)c(O)c1 (configuration not stated)	0.981 ± 0.055
O=C(Nc1cc(C(F)(F)F)cc(C(F)(F)F)c1)c1ccco1	1.07 ± 0.061
O=C(CSc1ccc2ccccc2n1)NC1=NCCS1	0.986 ± 0.062
CC(C)n1cnc(S(=O)(=O)N2CCC(S(=O)(=O)Cc3ccccc3)CC2)c1	0.891 ± 0.072
CCNc1cc(C)nc(Nc2ccc(NC(=O)c3ccc(OC)c(OC)c3)cc2)n1	1.32 ± 0.11
O=C(C=Cc1ccc(Cl)c(Cl)c1)c1ccc2ccccc2c1O	1.06 ± 0.07
CC(C)Cn1cc(Cl)c(=O)n(CC(C)C)c1=O	1 ± 0.11
Cc1ccc(C=C2Oc3c(ccc(O)c3CN3CCN(CCO)CC3)C2=O)cc1	1.01 ± 0.13
CN1CCN2c3ccccc3Cc3ccccc3C2C1.Cl (configuration not stated)	1.07 ± 0.34
COC(=O)C1=C(C)NC(=O)CC1c1ccc(Cl)c(Cl)c1 (configuration not stated)	0.801 ± 0.065
CC(Oc1cccc(Cl)c1)C(=O)NCc1ccncc1 (configuration not stated)	1.09 ± 0.071
COc1cc(C(C)=O)ccc1OCCCN1CCC(c2noc3cc(F)ccc23)CC1	1.17 ± 0.31
